Rows were chosen to be rich in hits. Some 11% of all compounds tested hit in one or more screens of this group.
PNC inhibitor = inhibitors of perinucleolar compartment assembly. activity change (PNC), negative = inhibition, % at 10 µM. AID 2417. PC3M PTB-GFP, PNC prevalence imaging, 16 h; stronger effect = lower value. 3.1% of 140,000 active;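 active = readout at or below -70, meaning at least 70% loss of cells showing the perinucleolar compartment, a nuclear body marking cancer cells; inconclusive = readout between -30 and a set limit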;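 also: plate controls were DMSO wells for no effect and camptothecin positive control wells for full effect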
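PC3M cells stably expressing PTB-GFP, 750–1000 cells/well, treated 16 h at 37 °C with compound (23 nl of library stock), in duplicate. After paraformaldehyde fixation and Hoechst stain, imaged at 20x; PNC prevalence scored by image analysis.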
IMPase Li inh = membrane-permeable IMPase blocker, potentiated with lithium; CHO-M1 cells, IP1 TR-FRET (IP-One), carbachol + lithium; Potency, µM (doses to about 59.4 µM), without a hit: at the highest dose activity, negative = IMPase inhibition, actives largely listed as inhibitors; 0.35% of 210,000 active; AID 1457; active = well fitted curve in the direction sought with a large enough effect; inconclusive = small, poorly fitted or top-dose-only effect, or another doubt; inactive = no such curve, though single readings can be large; an effect the other way counts as inactive or inconclusive;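 also: IP1 builds up when IMPase is blocked and the TR-FRET signal falls; potency is read from the fitted curve at half-maximal effect; plate controls were basal vehicle for no effect and high inhibitor control for full effect; nearly all actives have a fitted effect of over 50% in size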
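CHO cells stably expressing M1 receptor (2000/well) were cultured 16–30 h, then exposed to compounds with a small lithium addition for 30 min at 37C. IP1 was measured by TR-FRET competition; AC50 from Hill fits.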
IMPase cell inh = cell-permeable inhibitors of inositol monophosphatase (IMPase); 120,000 tested, under 10 active; inhibition (IP1 accumulation), % at 46.1 µM; P97697; CHO-M1 cells, IP1 accumulation, HTRF TR-FRET ratio; active = well fitted curve in the direction sought with a large enough effect in the signal ratio, not every such curve was filed as active; inconclusive = small, poorly fitted or top-dose-only effect, or a change in a side signal; inactive = no such curve, though single readings can be large or run the other way; the % refers to the signal ratio;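 also: cells stimulated with carbachol in lithium chloride buffer; plate controls were DMSO basal wells for no effect and reference inhibitor wells for full effect; higher means more IMPase inhibition seen as more IP1 and lower FRET ratio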
Target sequence (P97697 whole entry, looked up): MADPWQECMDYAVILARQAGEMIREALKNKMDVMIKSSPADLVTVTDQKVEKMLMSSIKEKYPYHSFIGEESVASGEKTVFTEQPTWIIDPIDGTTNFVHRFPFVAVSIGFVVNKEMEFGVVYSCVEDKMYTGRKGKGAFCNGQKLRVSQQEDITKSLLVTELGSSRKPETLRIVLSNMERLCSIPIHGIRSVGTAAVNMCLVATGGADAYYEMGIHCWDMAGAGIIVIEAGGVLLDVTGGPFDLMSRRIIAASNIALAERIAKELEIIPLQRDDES
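CHO-M1 cells (CHO stably expressing M1 receptor), compound up to 46 uM final, stimulated with carbachol (50 uM as added) in buffer with 50mM LiCl, pH 7.4, 30 min at 37C. Cytosolic IP1 read by TR-FRET; AC50 from Hill fits.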
HPGD inh = inhibitors of human 15-hydroxyprostaglandin dehydrogenase (HPGD); P15428; purified HPGD, NADH fluorescence kinetic, PGE2 substrate; Potency, µM, without a hit: top-dose activity change, negative = inhibition, hits mostly inhibitors; 4.3% of 150,000 active; AID 894; also: potency is read from the fitted curve at half-maximal effect
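20 nM HPGD preincubated 15 min at room temperature with compound in 50 mM Tris-HCl pH 8, 0.01% Tween 20. Started with 1 mM NAD+ and 30 uM prostaglandin E2; NADH fluorescence (360/450 nm) read 5 times over 30-s intervals, last minus first.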
ALDH1A1 block = inhibitors of human aldehyde dehydrogenase 1A1 | Potency, µM (series often up to 75.3 µM), for the others: at the top dose activity, negative = inhibition, actives largely listed as inhibitors | Purified ALDH1A1, NADH fluorescence, propionaldehyde substrate | 7.3% of 220,000 active | P00352;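 also: potency is read from the fitted curve at half-maximal effect; plate controls were no enzyme wells and a reference inhibitor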
Target sequence (P00352 whole entry, looked up): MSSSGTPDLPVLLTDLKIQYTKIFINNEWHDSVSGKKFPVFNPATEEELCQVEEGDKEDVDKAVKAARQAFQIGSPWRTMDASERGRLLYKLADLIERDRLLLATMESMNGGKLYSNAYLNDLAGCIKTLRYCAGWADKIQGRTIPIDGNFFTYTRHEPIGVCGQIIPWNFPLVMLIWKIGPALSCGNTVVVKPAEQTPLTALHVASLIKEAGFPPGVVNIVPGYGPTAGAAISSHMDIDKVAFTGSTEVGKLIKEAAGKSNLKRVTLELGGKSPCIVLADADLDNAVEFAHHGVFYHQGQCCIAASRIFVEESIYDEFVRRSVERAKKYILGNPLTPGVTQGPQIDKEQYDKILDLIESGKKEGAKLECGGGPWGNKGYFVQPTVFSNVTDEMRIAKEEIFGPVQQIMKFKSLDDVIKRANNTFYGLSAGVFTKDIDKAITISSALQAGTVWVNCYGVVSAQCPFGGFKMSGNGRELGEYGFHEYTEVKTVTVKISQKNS
ALOX12 inhib = inhibitors of human 12-lipoxygenase (ALOX12). AID 1452. Potency, µM (top dose mostly 57.1 µM), inactives show top-dose activity change, negative = inhibition, usual class: inhibitors. P18054. 0.12% of 150,000 active. purified 12-hLO, xylenol orange hydroperoxide absorbance; active = well fitted curve in the direction sought with a large enough effect; inconclusive = small, poorly fitted or top-dose-only effect, or another doubt; inactive = no such curve, though single readings can be large; an effect the other way counts as inactive or inconclusive; also: potency is read from the fitted curve at half-maximal effect; nearly all actives have a fitted effect of over 55% in size
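Hydroperoxide formation by human 12-lipoxygenase from 40 uM arachidonic acid was followed colorimetrically via ferric-xylenol orange complex, using the 573/405 nm absorbance ratio. Enzyme concentration was 150 nM, with 30 min reaction at room temperature.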
* = called active by the depositor; ? = inconclusive; · = no result shown; [ ] = dose if it differs, or a comment. Unless noted, calls follow the shape of the dose curve; as a rule, active = well fitted inhibition curve with a large enough effect (not every such curve was filed as active); inconclusive = small, poorly fitted or top-dose-only effect, or another doubt; inactive = no such curve, though single readings can be large or run the other way. Unless noted, % is scaled to controls: 0 for no effect and ±100 for the full control effect.

SMILES	PNC inhibitor	IMPase Li inh	IMPase cell inh	HPGD inh	ALDH1A1 block	ALOX12 inhib
CC(C)NC(=O)N1CC[C@@]2(CCCN(C(=O)c3cc(C(F)(F)F)cc(C(F)(F)F)c3)C2)C1	·	3%	·	-2%	-1%	-1%
NC(=O)c1ccc(SCC(=O)NC2CCCCC2)c([N+](=O)[O-])c1	·	8%	·	·	3%	·
Cc1cccc(CSC(=N)N)c1	-115*	·	-9	·	8%	2%
NC(=NC1C2CC3CC(C2)CC1C3)Nc1ccc(I)cc1 (centres undefined)	·	20%	9	-11%	-6%	-2%
COc1ccc(CC(=O)NNC(=O)Cc2ccc(OC)cc2)cc1	·	-14%	·	·	-9%	·
O=C(/C=C/c1ccc([N+](=O)[O-])s1)N1CCCCC1	·	6%	·	·	28µM*	·
Cc1nc(NCc2ccccc2)c2nc(-c3ccccc3)n(C(C)CN(C)C)c2n1 (centres undefined)	·	-5%	·	-22%	?	-5%
Cc1ccc(Cn2ccc(NC(=O)c3cc(-c4ccc5c(c4)OCO5)on3)n2)cc1	-3	11µM*	1	?	-3%	-10%
COc1ccc(S(=O)(=O)Nc2cc(C(=O)NC3CCCCCC3)ccc2N2CCOCC2)cc1	55	2%[38.3 µM]	10	-11%	3.5µM*	-14%
CN(C(=O)c1ccccc1)c1ccc(OCC(=O)NC2CCS(=O)(=O)C2)cc1 (centres undefined)	-13	-5%[38.3 µM]	?	-15%	14µM*	-2%
Cc1ccc(S(=O)(=O)N(CC(=O)Nc2ccc3c(c2)OCO3)c2cc(Cl)cc(Cl)c2)cc1	·	·	-11	·	·	·
O=C(NC1CCCCC1)c1sc(=S)n2c1[nH]c(=O)c1ccccc12	21	14%[38.3 µM]	-5	13µM*	3.2µM*	-20%
Cc1cccc(CSc2cn(CC(=O)N3CCOCC3)c3ccccc23)c1	101	9%	-5	-10%	?	0%
CC(C)CC1CC(=O)OC1(C)C(=O)CSc1nc2ccccc2s1 (centres undefined)	10	9%[38.3 µM]	3	-17%	8.9µM*	-2%
CN(C)c1ccc(NC(=O)CCSc2nc(-c3ccco3)cc(C(F)(F)F)n2)cc1	·	·	1	·	·	·
COc1ccc(/C=N/NC(=O)c2cccc(OC(F)(F)C(F)F)c2)cc1O	35	4%	·	-5%	-2%	-2%
CCOC(=O)N1CCN(C(=O)CSc2nc3c(cnn3-c3ccccc3)c(=O)[nH]2)CC1	-1	-4%[38.3 µM]	-13	-27%	11µM*	4%
CCN(CC)C(=O)CSc1nc(N)c2c3c(sc2n1)CC(C)CC3 (centres undefined)	20	20%[38.3 µM]	0	14µM*	-12%	-1%
N#CC1=C(N)C(C#N)(C#N)[C@H](c2cccnc2)[C@H]2CN(C(=O)OCc3ccccc3)CC=C12	?	2%	·	-16%	?	-6%
O=C(Nc1ccc(C(=O)N2CCOCC2)cc1)Nc1cccc2ccccc12	·	-10%	·	·	-4%	·
COC(=O)c1ccc(CSc2n[nH]c(-c3ccccc3)n2)o1	·	-1%	·	·	3%	·
Cc1cccc(N(CC(=O)NCCc2ccccc2)S(=O)(=O)c2ccccc2)c1C	·	·	14	·	·	·
Cc1nc(N2CCOCC2)c2nc(-c3ccccc3)n(CCN3CCCCC3)c2n1	·	6%	·	?	?	0%
CC(NC(=O)Nc1ccc(O)cc1)(C(F)(F)F)C(F)(F)F	-100*	4%	9	-7%	-3%	-7%
O=c1c(-c2cccc(Cl)c2)nc2cncnc2n1Cc1ccc(F)cc1	·	-9%	·	-7%	14%	0%
SMILES	PNC inhibitor	IMPase Li inh	IMPase cell inh	HPGD inh	ALDH1A1 block	ALOX12 inhib
COc1ccc(S(=O)(=O)N2Cc3ccccc3CC2C(=O)Nc2nccs2)cc1 (centres undefined)	24	4%[38.3 µM]	2	-14%	5µM*	0%
CCCCC(=O)Nc1ccc(C(=O)N2CCCC(C(=O)OCC)C2)cc1 (centres undefined)	31	16%[38.3 µM]	-6	14µM*	?	5%
Cc1oc(=O)c(NC(=O)c2cccc(Cl)c2)cc1C(=O)c1ccccc1	40	1%[38.3 µM]	3	32µM*	8.9µM*	-21%
COc1ncc2nc(-c3cn(C)c4ccccc34)c(=O)n(-c3ccccc3)c2n1	·	19%	·	·	5%	·
COc1ccccc1C(=O)Nc1nnn(C)n1	21	-5%[38.3 µM]	0	0%	11%	6%
Cc1cc(C(=O)N/N=C/c2cn[nH]c2-c2ccccc2)cs1	-114*	-3%	·	-8%	0%	-2%
Cc1ccc(C(=O)CSc2nnc(-c3ccco3)n2Cc2ccccc2)cc1	-17	16%[38.3 µM]	25	-20%	0%	-8%
O=C(CSc1nnc(CN2CCOCC2)n1-c1ccccc1)Nc1ccc(Cl)cc1	132	5%	-4	-10%	22µM*	-7%
COc1ccc(N2C(=O)CC(N3CCN(S(=O)(=O)c4cc(C)ccc4C)CC3)C2=O)cc1 (centres undefined)	·	2%	·	·	-2%	·
CS(=O)(=O)Nc1cccc(-c2nc(NCc3cccs3)c3ccccc3n2)c1	·	25%	·	?	-23%	-8%
CCn1c(SCC(=O)c2ccc(C)cc2)nnc1-c1ccoc1C	1	7%	6	32µM*	?	-3%
O=C1N/C(=C/c2ccc(N3CCOCC3)cc2)C(=O)N1Cc1ccc(F)cc1	19	-7%[38.3 µM]	9	-6%	-8%	-6%
CCSc1nnc(NC(=O)c2cccnc2Cl)s1	-14	0%	10	-10%	25µM*	2%
CCCSC1=N/C(=C/c2ccsc2)C(=O)N1c1ccccc1	16	7%	·	-19%	14µM*	1%
CCC(c1nnnn1Cc1ccccc1)N1CCN(C(=O)c2ccco2)CC1 (centres undefined)	?	-21%[38.3 µM]	9	-8%	6.3µM*	0%
CCOC(=O)/C(C#N)=C1\CCCN1CC(N)=S	-8	-15%	·	?	20µM*	-11%
Cc1ccc(C)c(S(=O)(=O)N2CCN(CC(=O)Nc3ccc4c(c3)CCC4)CC2)c1	-13	10%	·	-4%	-5%	-3%
O=C(N/N=C/c1ccco1)c1cccc(N2Cc3ccccc3C2)c1	·	3%	·	·	20µM*	·
Cc1cc(C)nc(-n2nc(C)cc2NC(=O)CN2CCC(C)CC2)n1	17	8%[38.3 µM]	1	1%	3.5µM*	-7%
COc1ccc(C)cc1NS(=O)(=O)c1ccc2c3c(cccc13)C(=O)N2	·	·	-7	·	·	·
CCC1=C(OC(=O)N(CC)CC)N2C(=O)OC(=NCCOC)[C@]2(C)[C@H]2C1=CC[C@H]1C(=O)N(CC(=O)OC)C(=O)[C@H]12	·	0%	·	-15%	28µM*	3%
CCN(CC)S(=O)(=O)c1ccc2[nH]cc(C(=O)NCCC3=CCCCC3)c(=O)c2c1	2	15%[38.3 µM]	3	?	?	-15%
CC1Cc2ccccc2N1C(=O)COC(=O)c1c2c(nc3ccccc13)CCCCC2 (centres undefined)	?	14%	·	1%	-18%	-3%

Source: PubChem
